Compounds with a hit are over-represented: about 3.1% of the library has one in this group of screens.
Anthrax LF prot: Bacillus anthracis LF protease inhibitors, primary screen, biochemical, multiplex microsphere, MLPCN library; multiplex microsphere protease cleavage assay; inhibition, % at 10 µM; hit rate 0.12% among 360,000; AID 588501, 2011
Target sequence (P15917 whole entry, looked up): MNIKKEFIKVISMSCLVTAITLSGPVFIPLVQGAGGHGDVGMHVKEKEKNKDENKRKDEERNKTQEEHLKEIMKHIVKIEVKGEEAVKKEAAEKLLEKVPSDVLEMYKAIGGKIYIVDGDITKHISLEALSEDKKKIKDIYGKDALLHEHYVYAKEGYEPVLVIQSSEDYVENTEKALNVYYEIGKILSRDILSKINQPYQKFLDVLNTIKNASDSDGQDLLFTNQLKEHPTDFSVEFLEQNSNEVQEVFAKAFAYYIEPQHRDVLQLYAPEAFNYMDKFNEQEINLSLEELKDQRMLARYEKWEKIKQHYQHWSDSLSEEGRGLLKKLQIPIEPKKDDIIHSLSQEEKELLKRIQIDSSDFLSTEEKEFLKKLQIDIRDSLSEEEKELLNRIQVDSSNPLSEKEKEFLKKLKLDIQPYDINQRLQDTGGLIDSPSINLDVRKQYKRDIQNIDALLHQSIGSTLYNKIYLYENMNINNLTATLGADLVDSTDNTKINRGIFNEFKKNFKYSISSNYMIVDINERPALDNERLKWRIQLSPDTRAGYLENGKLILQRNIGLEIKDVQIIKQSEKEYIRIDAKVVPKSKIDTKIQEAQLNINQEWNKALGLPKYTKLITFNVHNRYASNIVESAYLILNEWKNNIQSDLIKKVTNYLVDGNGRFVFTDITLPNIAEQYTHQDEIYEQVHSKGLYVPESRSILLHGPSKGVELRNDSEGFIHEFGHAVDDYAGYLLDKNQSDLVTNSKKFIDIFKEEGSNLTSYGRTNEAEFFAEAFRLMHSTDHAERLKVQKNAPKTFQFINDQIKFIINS
Autofluor counter: counter-screen for toxin protease inhibitors: compound fluorescence; fluorescence intensity (no concentration beside the values); compound autofluorescence counterscreen, microsphere flow cytometry; stronger effect = higher value; AID 624483; hit rate 3.1% among 360,000; in the data active means fluorescence intensity above about 16000; inconclusive means no clear call, values can overlap the other calls
BoNT A protease: BoNT/A light chain protease inhibitors, primary screen, biochemical, flow cytometry, MLPCN library | Botulinum neurotoxin type A light chain protease (Clostridium botulinum A str. ATCC 3502) | multiplex microsphere protease substrate cleavage | inhibition, % at 10 µM | hit rate 0.17% among 360,000
BoNT F protease: BoNT/F light chain protease inhibitors, primary screen, biochemical, flow cytometry, MLPCN library | Multiplex microsphere protease cleavage assay | AID 588497, 2011 | inhibition, % at 10 µM | hit rate 0.22% among 360,000 | Botulinum neurotoxin type F light chain protease (Clostridium botulinum); in the data active means inhibition above about 35%, passing the limit was not always enough; inconclusive means no clear call, values can overlap the other calls
SSB-PriA inh: inhibitors of Klebsiella pneumoniae PriA binding to SSB C-terminal tail, primary screen, biochemical, AlphaScreen. inhibition, % at 33 µM. AID 1272365, 2023. PriA–SSB C-terminal tail interaction (Klebsiella pneumoniae). hit rate 0.6% among 430,000. AlphaScreen SSBct-PriA binding, biotinylated peptide; in the data active means inhibition mostly above about 37%, no sharp cut-off; inactive means mostly below about 20%
Hits are given with their value; n = inactive; u = inconclusive; x = no result given. Unless noted, no stated cut-off is given here; in the data, active means inhibition above about 30%; inconclusive means no clear call, values can overlap the other calls; inactive means below that.

SMILES	Anthrax LF prot	Autofluor counter	BoNT A protease	BoNT F protease	SSB-PriA inh
CCN(CC)C(=O)CSc1nnc([C@@H](NC(=O)OC(C)(C)C)C(C)C)o1	n	17771	n	n	n
COc1cccc(C(=O)NC2CCSC2=O)c1 (stereo unspecified)	n	19865	n	n	n
O=C(Nc1ccc2c(c1)N(C(=O)c1ccco1)CCC2)c1cc(Cl)ccc1[N+](=O)[O-]	x	x	x	x	n
CCOc1ncccc1C(=O)Nc1nnc(C2CC2)s1	n	n	n	n	n
COc1c[nH]c(C(=O)Nc2cccc(C(C)=O)c2)cc1=O	x	x	x	x	n
CC1(S(=O)(=O)O)CC(=O)c2ccccc2C1=O (stereo unspecified)	n	n	n	n	83
O=C(O)C1CCCN1C(=O)CCl (stereo unspecified)	x	x	x	x	n
O=C(CCCS(=O)(=O)Cc1ccccc1)Nc1nnc(-c2ccc(F)cc2)o1	x	x	x	x	n
CCc1c(C(=O)Nc2nnc(C3CC3)s2)csc1C	n	21291	u	n	n
Cc1ccc2nc(-c3ccc(NC(=O)c4ccnn4C)cc3)sc2c1	x	x	x	x	n
Cc1ccc(C)n1-c1ccc(-n2cnnn2)cc1	n	16233	n	n	n
CCOC(=O)NN=Cc1cccc(OC)c1OC/C=C/c1ccccc1	x	x	x	x	n
Cc1cc(C)nc(Sc2ncnc3c2oc2ccccc23)n1	n	21474	n	n	n
Cc1c(Cl)cccc1NC(=O)C(=O)NNC(=O)c1ccccc1F	n	n	n	n	n
O=c1oc2c(CN3CCOCC3)c(O)ccc2c2c1CCC2	n	20943	n	n	n
O=C(CCCn1c(SCC(=O)NCC2CCCO2)nc2ccccc2c1=O)NCC1CCCO1 (stereo unspecified)	n	20974	n	n	n
O=C(c1cccn2c(=O)c3cc(Br)ccc3nc12)N1CCN(c2ccccn2)CC1	n	18386	n	n	n
CN1/C(=C\C(=S)NC(=O)c2cccc(Br)c2)C(C)(C)c2ccccc21	n	n	41.5	n	n
CC1=NN(c2ccc(C(=O)OC(C)C)cc2)C(=O)/C1=C\C=C\c1ccco1	n	19581	n	n	n
Cn1ccnc1SCC1CCN(C(=O)c2cccs2)CC1	x	x	x	x	35.0
O=C(c1cccc(Oc2ccccn2)c1)N1CC(n2cc(COc3ccccc3)nn2)C1	x	x	x	x	n
Fc1ccc(C[n+]2csc3ccccc32)cc1	n	22598	u	n	n
Cc1ccc(-c2nnn(CC(=O)N(c3ccccc3F)C(C(=O)NCC3CCCO3)c3c[nH]c4ccccc34)n2)cc1 (stereo unspecified)	n	16194	n	n	n
Nc1ncc(CCCO)cn1	x	x	x	x	n
COc1ccccc1C(=O)NNC(=S)NC(=O)c1cccs1	n	n	n	n	x
SMILES	Anthrax LF prot	Autofluor counter	BoNT A protease	BoNT F protease	SSB-PriA inh
CC(C)(C)c1ccc(NC(=O)N2CCC(S(C)(=O)=O)CC2)cc1	x	x	x	x	n
C=CCn1c(O)c(C(C)=NCCCN2CCOCC2)c(=O)[nH]c1=O	n	n	n	n	n
O=C(NCc1ccc2c(c1)OCO2)C(=O)NC[C@@](O)(c1ccccc1)C1CC1	x	x	x	x	n
CC(C)c1nnc(-c2cc3ccccc3[nH]2)o1	x	x	x	x	n
O=C(NCCn1ccnc1-c1ncccn1)Nc1cccs1	x	x	x	x	124
Cc1cc(C)c(S(=O)(=O)ON2C(=O)c3ccccc3C2=O)cc1C	n	23962	u	n	n
COc1ccc(-c2nnc(NC(=O)c3cc(C)on3)s2)cc1	n	17016	u	n	n
O=C(O)c1ccccc1C(=O)Nc1cccc([N+](=O)[O-])c1	n	n	n	u	n
COc1ccc(CCNC(=O)Cn2cnc3c(cnn3-c3cccc(Cl)c3)c2=O)cc1OC	x	x	x	x	n
O=C(/C=C/c1ccccc1)Nc1ccc(-c2cn3ccccc3n2)cc1	x	x	x	x	n
CCN(CC)S(=O)(=O)c1cccc(C(=O)Nc2ccc(C#N)cc2)c1	n	16843	n	n	n
CCOC(=O)c1oc2ccccc2c1NC(=O)c1ccc(S(=O)(=O)N2CCCC2)cc1	n	20008	n	n	n
Cc1nnc(SCc2ccccc2F)n1NCc1cccs1	n	22098	n	n	n
COC(=O)n1c(=O)oc2ccc(S(=O)(=O)N3CCCCC3)cc21	n	n	n	n	n
O=C(NCc1cccs1)c1cc(-c2cccs2)on1	n	22229	n	n	n
NC(=O)C1(N2CCCCC2)CCN(Cc2ccc(F)cc2)CC1	n	21961	n	n	n
CC(C)OC(=O)CSc1nnc(-c2cnccn2)n1Cc1ccco1	n	n	n	n	n
CN(O)C=c1ccc2c(n1)C(=O)C=CC=2	x	x	x	x	95
COc1ccccc1C(=O)ON=C(c1ccccc1)c1ccncc1	x	x	x	x	n
N=C1CCC(=N)c2c1c(O)c1ccccc1c2O	n	n	n	n	74
O=C(NCc1nc2ccccc2[nH]1)c1cccc(S(=O)(=O)N2CCCC2)c1	n	n	n	n	n
CC(Oc1ccccc1Cl)C(=O)/C=C/N(C)C (stereo unspecified)	n	20970	n	n	n
N#Cc1ccccc1/C=N/Nc1nc(-c2ccccc2)c2cc(Cl)ccc2n1	n	n	n	n	x
Cc1ccc(-n2nc(C)c(Sc3ccccc3[N+](=O)[O-])c2N)cc1	n	n	n	n	39
CC(=NNC(=O)c1ccc(Cl)cc1)c1ccc2[nH]ccc2c1	x	x	x	x	n
SMILES	Anthrax LF prot	Autofluor counter	BoNT A protease	BoNT F protease	SSB-PriA inh
COc1nc(OC)nc(N2CCC(C(=O)NCc3cccs3)CC2)n1	n	21111	u	n	n
CCN1/C(=C/c2ccc3cc(C)cc(C)c3[n+]2CC)Sc2cc(C)ccc21	n	n	n	n	n
O=C(NCC1CCN(C(=O)c2cccnc2)CC1)c1cc2ccccc2s1	x	x	x	x	n
CN(C)c1nc(N)c2nccnc2n1	n	n	n	n	n
CSCc1ccc(C(=O)Nc2nc(-c3ccccn3)cs2)cc1	x	x	x	x	114.0
COc1cnc(SC(C)C)[nH]c1=O	n	n	n	n	n
O=C(Nc1ccc2c(c1)OCCO2)c1cccn(Cc2ccccc2F)c1=O	x	x	x	x	n
O=C(NCc1ccco1)c1cc2c(s1)CCCCC2	n	18946	n	n	n
O=C(CCCn1nc(-c2ccc(Cl)cc2)ccc1=O)NCc1ccc(F)cc1	x	x	x	x	n
CCOC(=O)N1CCN(C(=O)C2CCCc3sc(NC(=O)c4ccc5c(c4)OCO5)nc32)CC1 (stereo unspecified)	x	x	x	x	n
N#Cc1cccc(C(=O)NCC2CCN(Cc3ccco3)CC2)c1	x	x	x	x	n
O=C(CSc1n[nH]c(-c2cccs2)n1)NCc1ccc2c(c1)OCO2	n	22840	n	n	n
Cc1ccc(OC2CCCN(S(=O)(=O)CCOc3ccccc3)C2)nn1 (stereo unspecified)	x	x	x	x	n
O=C(Nc1ccccn1)c1ccc(S(=O)(=O)NC2CC2)cc1	x	x	x	x	n
Cc1nc2c([nH]c3ccc(Br)cc32)s1	n	20775	n	n	n
O=C(Nc1cccc(Cl)c1)c1ccc(F)c(S(=O)(=O)NCc2ccccc2Cl)c1	x	x	x	x	n

Source: PubChem (several laboratories)
